In PubChem BioAssay (EPA / NIEHS):
Inconclusive results are not listed. The source made the active and inactive calls. Rule for the calls: active = hit-call score of the fitted dose curve at least 0.9, where 1 is the maximum; inconclusive = response in the unintended direction; inactive = score below 0.9.

Each molecule was assayed against Agonist Androgen Response Element (ARE), AR (gene 367) (UniProt P10275) (assay: OT_AR_ARELUC_AG_1440: Odyssey Thera (OT) 24-hour CHO-K1 Luciferase Assay for Agonist Androgen Response Element (ARE) (AID 2283379)).
Chain of Agonist Androgen Response Element (ARE), AR (gene 367) (P10275 whole entry, looked up): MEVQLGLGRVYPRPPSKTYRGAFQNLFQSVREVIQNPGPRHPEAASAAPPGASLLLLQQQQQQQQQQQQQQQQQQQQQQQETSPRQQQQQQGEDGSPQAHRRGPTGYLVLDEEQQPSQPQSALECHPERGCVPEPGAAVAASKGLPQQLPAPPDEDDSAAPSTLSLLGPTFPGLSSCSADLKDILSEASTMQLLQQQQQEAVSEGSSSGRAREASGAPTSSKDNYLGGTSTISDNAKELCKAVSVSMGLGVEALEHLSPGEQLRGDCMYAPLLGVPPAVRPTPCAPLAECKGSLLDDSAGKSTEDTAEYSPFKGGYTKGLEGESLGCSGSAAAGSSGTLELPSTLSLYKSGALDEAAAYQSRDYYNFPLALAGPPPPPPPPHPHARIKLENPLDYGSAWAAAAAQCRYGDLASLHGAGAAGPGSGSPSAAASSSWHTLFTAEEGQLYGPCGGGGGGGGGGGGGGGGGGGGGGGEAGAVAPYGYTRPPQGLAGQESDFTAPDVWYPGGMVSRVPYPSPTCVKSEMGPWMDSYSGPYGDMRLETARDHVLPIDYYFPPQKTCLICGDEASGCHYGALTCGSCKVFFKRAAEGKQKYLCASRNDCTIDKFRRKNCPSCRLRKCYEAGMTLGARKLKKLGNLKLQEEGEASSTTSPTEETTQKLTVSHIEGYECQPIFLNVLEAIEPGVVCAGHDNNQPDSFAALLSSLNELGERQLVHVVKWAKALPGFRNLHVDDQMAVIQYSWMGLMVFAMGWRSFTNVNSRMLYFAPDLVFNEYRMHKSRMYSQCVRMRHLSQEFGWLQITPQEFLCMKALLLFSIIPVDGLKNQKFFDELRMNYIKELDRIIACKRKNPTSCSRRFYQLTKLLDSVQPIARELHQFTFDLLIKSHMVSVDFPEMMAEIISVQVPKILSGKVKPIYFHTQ
Procedure: OT_AR_ARELUC_AG_1440 is a cell-based, single-readout assay that uses CHO-K1, a chinese hamster ovary cell line, with measurements taken at 24 hours after chemical dosing in a 384-well plate.OT_AR_ARELUC_AG_1440 is one of one assay component(s) measured or calculated from the OT_AR_ARELUC_AG_1440 assay. It is designed to make measurements of luciferase induction, a form of inducible reporter, as detected with bioluminescence signals by Luciferase technology.Data from the assay component OT_AR_ARELUC_AG_1440 was analyzed into 1 assay endpoint. This assay endpoint, OT_AR_ARELUC_AG_1440, was analyzed in the positive analysis fitting direction relative to DMSO as the negative control and baseline of activity. Using a type of inducible reporter, measures of receptor for gain-of-signal activity can be used to understand the reporter gene at the pathway-level as they relate to the gene AR. Furthermore, this assay endpoint can be referred to as a primary readout, because the performed assay has only produced 1 assay endpoint. To generalize the intended target to other relatable targets, this assay endpoint is annotated to the nuclear receptor intended target family, where the subfamily is steroidal.
To identify AR agonists, CHO-K1 cells are seeded into a white-walled/white-bottom 384-well plate, followed by treatment with compounds of interest or controls for 24 hours. A luciferase assay mix containing D-luciferin and ATP in PBS is then added to the cells and luminescence quantified on a Luminoskan (Thermo Scientific) luminometer. Modulation of this assay is quantified as an increase in mean luminescence intensity relative to vehicle controls. To evaluate specificity of the AR / ARE-luc assay, several known AR agonists, AR antagonists, and ER-selective compounds were also tested in 5-pt concentration-response format in a minimum of 7 assay plates. OT determined the reproducibility of DHT-induced AR/ARE-luc transcriptional activation with a total of seven 384-well plates run on 2 different days, for 24-h time frames. A minimum of 3 replicate wells were analyzed for each sample with 14 replicate wells for vehicle controls. Luminescence data were captured on the Luminoskan luminometer.

Q: How did the outcome turn out when `O=C(O)COc1cc(Cl)c(Cl)cc1Cl` was run?
A: inactive

Q: `COCCl` was tested. Which AC50 did it give?
A: 1.22 µM (active)

Q: With `O=C(NC(=O)c1c(F)cccc1F)Nc1cc(Cl)c(OC(F)(F)C(F)C(F)(F)F)cc1Cl` (centres undefined) as the molecule, how does the outcome read?
A: inactive

Q: `CC(C)N(C(=O)CCl)c1ccccc1` was tested. Which outcome did it give?
A: inactive

Q: With `O=C1c2ccccc2C(=O)C1C(=O)C(c1ccccc1)c1ccc(Cl)cc1` (centres undefined) as the molecule, how does the outcome read?
A: inactive

Q: For `N#CCC#N`, which outcome is on record?
A: inactive

Q: For `O=S1(=O)OC(c2cc(Br)c(O)c(Br)c2)(c2cc(Br)c(O)c(Br)c2)c2ccccc21`, which AC50 is on record?
A: 0.214 µM (active)

Q: How did the outcome turn out when `O=S1OC[C@@H]2[C@H](CO1)[C@]1(Cl)C(Cl)=C(Cl)[C@@]2(Cl)C1(Cl)Cl` (some centres undefined) was run?
A: inactive

Q: `Cc1cc(Cl)ccc1OCCCC(=O)O` was tested. Which outcome did it give?
A: inactive

Q: How did the outcome turn out when `CC(=Cc1ccccc1)[N+](=O)[O-]` was run?
A: inactive

Q: Which outcome does the source give for `O=[N+]([O-])c1ccc(Cl)c([N+](=O)[O-])c1` here?
A: inactive

Q: How did the AC50 turn out when `CNC(=O)O/N=C/C(C)(C)S(C)(=O)=O` was run?
A: 0.623 µM (active)

Q: Which outcome does the source give for `C=CC(Cl)CCl` (centres undefined) here?
A: inactive

Q: For `O=C(CCl)Nc1ccccc1`, which outcome is on record?
A: inactive
